From PubChem BioAssay (Tox21) come the findings set out here.

Results filed as inconclusive are left out. Entries that show only a call come without a potency. Active and inactive are the calls of the source. Calls follow the shape of the full dose curve.

The assay can be described thus: p53 small molecule agonists, cell-based qHTS assay with human liver microsomes (AID 1963577).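 Also: p53 response element beta-lactamase reporter cells with liver microsomes plus NADPH.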 As to conditions: HCT-116 p53RE-bla with human liver microsomes, ratio, 16 h; series mostly up to 66 µM. An excerpt:
National Center for Advancing Translational Sciences [NCATS]
Division of Preclinical Innovation [DPI]
U.S. Environmental Protection Agency [EPA]
National Institutes of Environmental Health Sciences [NIEHS]
National Toxicology Program [NTP]
U.S. Food and Drug Administration [FDA]
p53, a tumor suppressor protein, is activated following cellular insult, including DNA damage and other cellular stresses. The activation of p53 regulates cell fate by inducing DNA repair, cell cycle arrest, apoptosis, or cellular senescence. The activation of p53, therefore, is a good indicator of DNA damage and other cellular stresses. […] The activation of the reporter gene under culture conditions can be detected by fluorescence intensity.
Tox21 Assay Protocol Summary:
The p53RE-bla cells were dispensed at 4,000cells/3ul/well in 1536-well black-clear bottom plates. After the assay plates were incubated at 37 C, 5% CO2 incubator for 5 hours, 23 nL of compounds dissolved in DMSO, positive controls or DMSO only was transferred to the assay plate. Following compound addition, 3 uL of human liver microsomes (XenoTech, Kansas City, KS) at final concentration of 0.5 mg/mL and 1uL of Beta-Nicotinamide adenine dinucleotide 2-phosphate (NADPH) at final concentration of 0.5 mg/mL were transferred to the assay plate. The plates were incubated at 37 C for 16 hours. 1 uL of LiveBLAzer detection mixture was added to each well and the plates were incubated at room temperature in the dark for 2 h.
Background: Quantitative high-throughput screening tests each substance at several concentrations.
Turning to `COc1ccc(C(=O)Nc2ccccc2)cc1[N+](=O)[O-]`, the Potency entry is “inactive”.
`C=CC(=O)OCC1CCCO1` (stereo not given): the Potency entry is “inactive”.
Next, `NC(=O)COCCN1CCN(C(c2ccccc2)c2ccc(Cl)cc2)CC1` (stereo not given): “inactive”; `C=CC(C)(CCC=C(C)C)OC(=O)c1ccccc1` (stereo not given): “inactive”.
With `O=C(Nc1ccc([N+](=O)[O-])cc1)Nc1ccc([N+](=O)[O-])cc1`, the Potency result was “inactive”.
The result for `CC1(C)C(=O)C(C)(C)C1=O` reads “inactive”.
As for `COc1cc2nc(Cl)nc(N)c2cc1OC`, the Potency result is “inactive”.
Consider `CCCN(CCC)c1c([N+](=O)[O-])cc(C(F)(F)F)c(N)c1[N+](=O)[O-]`, for which the Potency entry is “inactive”.
Take `CO[Si](OC)(OC)OC`: the Potency entry is “inactive”.
`Cc1cc(N)c(S(=O)(=O)O)cc1Cl`: the Potency result was “inactive”.
The result for `Cn1c(N)c(N=O)c(=O)n(C)c1=O` reads “inactive”; that for `C=CC(=O)OCCCCCCCCCC`, “inactive”; that for `CC(N)C(=O)OC(C)(C)Cc1ccc(Cl)cc1` (stereo not given), “inactive”.
As for `CCCCCCOc1ccc(N)cc1`, the Potency result was “inactive”.
In the case of `CC(C)(C)C1CCC(=O)CC1`, the Potency result is “inactive”.
With `BrCCCCCBr`, the Potency entry is “inactive”.
Next, `O=NN(CCCl)C(=O)NCCCl`: “inactive”; `CCC(C)COC(=O)CC(C)C` (stereo not given): “inactive”.
As for `CN1Cc2cc(C(=O)N3CCC(C4CCNCC4)CC3)ccc2NC(CC(=O)O)C1=O` (stereo not given), the Potency entry was “inactive”.
For `Cc1cc(C)n(CO)n1`, the Potency result is “inactive”.
Consider `CCC(=O)O[C@]1(C(=O)SCF)[C@H](C)C[C@H]2[C@@H]3C[C@H](F)C4=CC(=O)C=C[C@]4(C)[C@@]3(F)[C@@H](O)C[C@@]21C`, for which the Potency entry was “inactive”.
`CC(C)(C)c1ccccc1`: the Potency entry was “inactive”.
On to `CCC(=O)c1cccc(Cl)c1`, for which the Potency result was “inactive”.
Take `COc1c(C)c2c(c(O)c1C/C=C(\C)CCC(=O)O)C(=O)OC2`: the Potency result was “inactive”.
For the compound `CCOC(=O)[C@H](CCc1ccccc1)N[C@@H](C)C(=O)N(CC(=O)O)C1Cc2ccccc2C1`, the Potency result is “inactive”.
The result for `CNC(=O)CN(CCN(CCN(CC(=O)[O-])CC(=O)NC)CC(=O)[O-])CC(=O)[O-].O.[Gd+3]` reads “inactive”; that for `OCCC(F)(F)C(F)(F)C(F)(F)C(F)(F)C(F)(F)C(F)(F)C(F)(F)C(F)(F)F`, “inactive”.
As to `Cc1c(N)cccc1[N+](=O)[O-]`, the Potency entry was “inactive”.
In the case of `CN(C)Cc1ccccc1`, the Potency result is “inactive”.
As for `O=C(NC(Cc1cc(=O)[nH]c2ccccc12)C(=O)O)c1ccc(Cl)cc1` (stereo not given), the Potency result was “inactive”.
For the compound `c1cnc2c(n1)CCCC2`, the Potency result is “inactive”.
The result for `C[C@@H](CN1CC(=O)NC(=O)C1)N1CC(=O)NC(=O)C1` reads “inactive”; that for `Clc1nc(C(Cl)(Cl)Cl)c(Cl)c(Cl)c1Cl`, “inactive”; that for `CCc1cccc(CC)c1`, “inactive”.
As for `CC1=CP(=O)(c2ccccc2)CC1` (stereo not given), the Potency entry is “inactive”.
In the case of `CCCCCCCCCI`, the Potency entry is “inactive”.
Turning to `CCOC(=O)c1cccnc1`, the Potency result is “inactive”.
For the compound `Fc1ccc([C@@H]2CCNC[C@H]2COc2ccc3c(c2)OCO3)cc1`, the Potency entry was “inactive”.
Regarding `CCCCCCCCC=O`, the Potency entry was “inactive”.
`C/C=C(\C)C(=O)OCCC(C)CCC=C(C)C` (stereo not given): the Potency result is “inactive”.
